# Records with an inconclusive call do not appear. Entries that show only a call come without a potency. The source made the active and inactive calls. The call rests on the fitted dose curve; in most records, active means well fitted cell-killing curve with a large enough effect; inconclusive means small, poorly fitted or top-dose-only effect, or effect the other way; inactive means flat fitted curve, though single readings scatter.
# Test: S16 Schwann cell viability assay (CellTiter-Glo assay) (AID 624031); further: nearly all actives have a fitted effect of over 70% in size
# Details: S16 rat Schwann cells viability, 24 h; series mostly up to 57.5 µM
# Text: Charcot-Marie-Tooth-Association [CMTA]
# National Center for Advancing Translational Sciences [NCATS]
# Charcot-Marie-Tooth (CMT) disease was first characterized by Jean-Martin Charcot and Pierre Marie in France and, independently, by Howard Henry Tooth in England in 1886. CMT is one of the most common inherited neurological diseases, affecting approximately 1 in 2,500 Americans. […] The most prevalent type of CMT is known as CMT1A and caused by a duplication of the PMP22 gene which leads to over-expression of this protein. PMP22 is a glycosylated intrinsic membrane protein accounting for 2-5% of the myelin protein content, and its over-expression results in demyelination and subsequently axonal loss.
# A pair of cellular transcription-based assays was developed in the S16 rat Schwann cell lines (Hai, M., et al., 2002) stably transfected with orthogonal reporters - firefly luciferase (Fluc) and beta-lactamase (beta-Lac) - whose expression is driven by an intronic regulatory element of the PMP22 gene (Jones, E.A., et al., 2011) to recapitulate endogenous expression of PMP22. A comprehensive library of approved drugs, the NCGC Pharmaceutical Collection (Huang, R., et al., 2011), was screened in the cross-validating platform of the orthogonal reporter assays to identify drug modulators inhibitory towards PMP22 expression.
# A set of counter-screens was devised to address non-specific activity of the library. An ATP-dependent CellTiter-Glo assay (developed by Promega Corp) was utilized to control cell viability. In addition, biochemical Fluc enzyme assay was performed to assess direct inhibition of the Fluc enzymatic activity.
# Hai, M., Muja, N., DeVries, G.H., Quarles, R.H. and Patel, P.I. Comparative analysis of Schwann cell lines as model systems for myelin gene transcription studies. J Neurosci Res, 2002. 69(4): pp 497-508
# Huang, R., Southall, N., Wang, Y., Yasgar A., Shinn P., Jadhav, A. , Nguyen, D.-T. and Austin, C.P., The NCGC pharmaceutical collection: a comprehensive resource of clinically approved drugs enabling repurposing and chemical genomics. Sci Transl Med, 2011. 3(80): p. 80ps16.
# Native S16 cells were seeded in white solid-bottom 1536 well plates at between 500-750 cells/6uL in DMEM medium containing 10% FBS, w/o phenol red. After overnight incubation at 37 degree Celsius/5% C02, 23 nL of compounds or DMSO were delivered to each well using a pin tool, followed by 24h-incubation at 37 degree Celsius/5% C02. Then one volume of CellTiter-Glo assay reagent (Promega) was added to each well for cell viability measured by a ViewLux plate reader (PerkinElmer). The % activity was determined by normalizing to the average readings from wells containing no cells relative to DMSO-treated cells (0% Activity). The concentration-effect curves were then classified based on curve quality (r2), response magnitude and degree of measured activity.
# Potency means the concentration at half of the fitted maximal effect.
row,Compound,Potency
1,Nc1nc(N)c2nc(CNc3ccc(C(=O)NC(CCC(=O)O)C(=O)O)cc3)cnc2n1 (stereo not given),inactive
2,COc1cc2c(Nc3ccc(Br)cc3F)ncnc2cc1OCC1CCN(C)CC1,20.3 µM (active)
3,CC(C)OC(=O)C(C(=O)OC(C)C)=C1SC=CS1,inactive
4,CC(C)Cn1cnc2c(N)nc3ccccc3c21,inactive
5,NC(=O)c1cccnc1,inactive
6,S=P(N1CC1)(N1CC1)N1CC1,inactive
7,NCCCC(O)(P(=O)(O)O)P(=O)(O)O,inactive
8,COc1ccc(C(=O)CC(=O)c2ccc(C(C)(C)C)cc2)cc1,inactive
9,CCCN[C@H]1CCc2nc(N)sc2C1,inactive
10,COC(=O)Nc1nc2ccc(C(=O)c3ccccc3)cc2[nH]1,inactive
11,C[C@]12C=CC(=O)C=C1CC[C@@H]1[C@@H]2C(=O)C[C@@]2(C)[C@H]1CC[C@]2(O)C(=O)CO,inactive
12,CCn1cc(C(=O)O)c(=O)c2cc(F)c(N3CCNCC3)nc21,inactive
13,CCn1cc(C(=O)O)c(=O)c2cc(F)c(N3CCN(C)CC3)cc21,inactive
14,CN(C)c1ccc(C(=C2C=CC(=[N+](C)C)C=C2)c2ccc(N(C)C)cc2)cc1,9.07 µM (active)
15,CCCCCCNC(=O)n1cc(F)c(=O)[nH]c1=O,inactive
16,CCOC(=O)c1ccc(C#Cc2ccc3c(c2)C(C)(C)CCS3)nc1,inactive
17,Cc1ncc([N+](=O)[O-])n1CCO,inactive
18,O=P(O)(O)C(O)(Cc1cccnc1)P(=O)(O)O,inactive
19,Cc1oc(=O)oc1CN1CCN(c2cc3c(cc2F)c(=O)c(C(=O)O)c2n3C(C)S2)CC1 (stereo not given),inactive
20,CC(C)(C#N)c1cc(Cn2cncn2)cc(C(C)(C)C#N)c1,inactive

row,Compound,Potency
1,CC1=NN(c2ccccc2)C(=O)C1,inactive
2,CN1CCN(c2c(F)cc3c(=O)c(C(=O)O)cn(CCF)c3c2F)CC1,inactive
3,NC(=O)N1c2ccccc2CC(=O)c2ccccc21,inactive
4,NC(N)=NC(N)=NCCc1ccccc1,inactive
5,CC[C@H](C)C(=O)O[C@H]1C[C@@H](C)C=C2C=C[C@H](C)[C@H](CC[C@@H]3C[C@@H](O)CC(=O)O3)[C@H]21,inactive
6,COc1ncnc(NS(=O)(=O)c2ccc(N)cc2)c1OC,inactive
7,COc1ccc(-c2ccc3cc(C(=O)O)ccc3c2)cc1C12CC3CC(CC(C3)C1)C2,inactive
8,COc1ccc2cc3[n+](cc2c1OC)CCc1cc2c(cc1-3)OCO2,inactive
9,O=c1cc(O)c(Cl)c[nH]1,inactive
10,O=C(O)CCn1c2c(c3ccccc31)C[C@H](NS(=O)(=O)c1ccc(F)cc1)CC2,inactive
11,COc1c(N2CCNC(C)C2)c(F)cc2c(=O)c(C(=O)O)cn(C3CC3)c12 (stereo not given),inactive
12,CCCCOc1ccc(CC(=O)NO)cc1,inactive
13,COc1nc(N)nc2c1ncn2[C@@H]1O[C@H](CO)[C@@H](O)[C@@H]1O,inactive
14,CC(C)NCC(O)c1ccc(NS(C)(=O)=O)cc1 (stereo not given),inactive
15,O=C(O)c1cccnc1,inactive
16,Clc1ccccc1CN1CCc2sccc2C1,inactive
17,CCOC(=O)[C@H](CCc1ccccc1)N[C@H]1CS[C@H](c2cccs2)CN(CC(=O)O)C1=O,inactive
18,CN(C)CCc1c[nH]c2ccc(CS(=O)(=O)N3CCCC3)cc12,inactive
19,CC(N)C12CC3CC(CC(C3)C1)C2 (stereo not given),inactive
20,O=S(=O)(O)CCS,inactive
